From PubChem BioAssay (NCATS)
Results filed as inconclusive are left out. A call without a number means that no potency is given here. Activity calls are given as the source filed them. The call rests on the fitted dose curve; in most records, active means well fitted curve in the direction sought with a large enough effect; inconclusive means small, poorly fitted or top-dose-only effect, or another doubt; inactive means no such curve, though single readings can be large; an effect the other way counts as inactive or inconclusive.

How the values were obtained:
[1] = S16 Schwann cell PMP22 intronic element firefly luciferase assay (AID 624032); details: S16 rat Schwann cells, PMP22 element FLuc, 24 h; series mostly up to 57.5 µM; further: nearly all actives have a fitted effect of over 30% in size
Procedure, shortened: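 Luciferase reporter of PMP22 intronic-element expression in stably transfected S16 rat Schwann cells, read by ONE-Glo luminescence after 24 h compound exposure at 37 C. Activity scaled between DMSO (0%) and positive-control PTC124; concentration-effect curves quality-classified.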

[2] = tested on: CP215; experiment: qHTS profiling for inhibitors of Plasmodium falciparum proliferation (AID 504749); further: nearly all actives have a fitted effect of over 60% in size; details: P. falciparum in erythrocytes, SYBR Green DNA, 72 h; series mostly up to 28.7 µM
Procedure, shortened: (§1)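 SYBR Green fluorescence of parasite DNA, read after lysis and overnight dark incubation, measured growth over 72 h in erythrocyte culture at 0.3% parasitemia and 2.5% hematocrit. Data normalised to DMSO and 0.29 uM artemisinin, with plate-drift correction.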

[3] = tested on: CP266; experiment: as above; details: P. falciparum in erythrocytes, SYBR Green DNA, 72 h; series mostly up to 28.7 µM
Procedure, shortened: as §1

[4] = tested on: CP291; experiment: as above; details: P. falciparum in erythrocytes, SYBR Green DNA, 72 h; series mostly up to 28.7 µM
Procedure, shortened: as §1

[5] = tested on: 7G8; experiment: as above; details: P. falciparum in erythrocytes, SYBR Green DNA, 72 h; series mostly up to 28.7 µM
Procedure, shortened: as §1

[6] = tested on: CP185; experiment: as above; details: P. falciparum in erythrocytes, SYBR Green DNA, 72 h; series mostly up to 28.7 µM
Procedure, shortened: as §1

[7] = tested on: CP194; experiment: as above; details: P. falciparum in erythrocytes, SYBR Green DNA, 72 h; series mostly up to 28.7 µM
Procedure, shortened: as §1

[8] = tested on: CP211; experiment: as above; details: P. falciparum in erythrocytes, SYBR Green DNA, 72 h; series mostly up to 28.7 µM
Procedure, shortened: as §1

[9] = tested on: CP238; experiment: as above; details: P. falciparum in erythrocytes, SYBR Green DNA, 72 h; series mostly up to 28.7 µM
Procedure, shortened: as §1

[10] = tested on: CP252; experiment: as above; details: P. falciparum in erythrocytes, SYBR Green DNA, 72 h; series mostly up to 28.7 µM
Procedure, shortened: as §1

[11] = tested on: CP268; experiment: as above; details: P. falciparum in erythrocytes, SYBR Green DNA, 72 h; series mostly up to 28.7 µM
Procedure, shortened: as §1

[12] = tested on: CP305; experiment: as above; details: P. falciparum in erythrocytes, SYBR Green DNA, 72 h; series mostly up to 28.7 µM
Procedure, shortened: as §1

[13] = tested on: DIV14; experiment: as above; details: P. falciparum in erythrocytes, SYBR Green DNA, 72 h; series mostly up to 28.7 µM
Procedure, shortened: as §1

[14] = tested on: HB3; experiment: as above; details: P. falciparum in erythrocytes, SYBR Green DNA, 72 h; series mostly up to 28.7 µM
Procedure, shortened: as §1

[15] = tested on: CP297; experiment: as above; details: P. falciparum in erythrocytes, SYBR Green DNA, 72 h; series mostly up to 28.7 µM
Procedure, shortened: as §1

[16] = tested on: JCK; experiment: as above; details: P. falciparum in erythrocytes, SYBR Green DNA, 72 h; series mostly up to 28.7 µM
Procedure, shortened: as §1

[17] = tested on: PC15; experiment: as above; details: P. falciparum in erythrocytes, SYBR Green DNA, 72 h; series mostly up to 28.7 µM
Procedure, shortened: as §1

[18] = tested on: DIV17; experiment: as above; details: P. falciparum in erythrocytes, SYBR Green DNA, 72 h; series mostly up to 28.7 µM
Procedure, shortened: as §1

[19] = tested on: DIV30; experiment: as above; details: P. falciparum in erythrocytes, SYBR Green DNA, 72 h; series mostly up to 28.7 µM
Procedure, shortened: as §1

[20] = tested on: CP237; experiment: as above; details: P. falciparum in erythrocytes, SYBR Green DNA, 72 h; series mostly up to 28.7 µM
Procedure, shortened: as §1
Potency means the concentration at half of the fitted maximal effect.

Row | SMILES | Potency [1] | Potency [2] | Potency [3] | Potency [4] | Potency [5] | Potency [6] | Potency [7] | Potency [8] | Potency [9] | Potency [10] | Potency [11] | Potency [12] | Potency [13] | Potency [14] | Potency [15] | Potency [16] | Potency [17] | Potency [18] | Potency [19] | Potency [20]
1 | O=C(O)c1ccccc1-c1c2ccc(=O)cc-2oc2cc(O)ccc12 | inactive | inactive | inactive | inactive |  |  |  |  |  |  |  |  |  |  |  |  |  |  |  | 
2 | CC1=C[C@@H](O)CC(C)(C)[C@@H]1/C=C/C(C)=C/C=C/C(C)=C/C=C/C=C(C)/C=C/C=C(C)/C=C/C1=C(C)C[C@H](O)CC1(C)C |  |  | inactive | inactive | 10 µM (active) | inactive | inactive | inactive | inactive | inactive | inactive | inactive | 12 µM (active) | 11.2 µM (active) |  |  |  |  |  | 
3 | NC(C(=O)O)C(O)c1ccc(O)c(O)c1 (stereo not given) | inactive |  |  |  |  |  |  |  |  |  |  |  |  |  | 16.9 µM (active) | inactive | inactive |  |  | 
4 | COC(=O)C1[C@@H](OC)C(OC(=O)COc2ccc(OC)cc2)C[C@@H]2CN3CCc4c([nH]c5cc(OC)ccc45)[C@H]3C[C@H]12 (stereo not given in full) |  | inactive | inactive |  | 7.94 µM (active) |  |  | inactive |  |  |  |  | 7.57 µM (active) | 12.6 µM (active) | inactive | inactive |  | 6.75 µM (active) | 8.49 µM (active) | 
5 | CCC(=O)OC1C(N(C)C)CC(C)O[C@H]1O[C@H]1[C@H](C)[C@@H](O[C@H]2CC(OC)[C@@H](O)C(C)O2)[C@H](C)C(=O)O[C@@H](CC)[C@](C)(O)[C@@H](O)[C@H](C)C(=O)[C@@H](C)C[C@]1(C)O (stereo not given in full) | inactive |  | inactive | inactive | inactive |  | inactive | inactive | inactive |  | inactive | inactive | inactive | inactive |  | inactive | inactive |  | inactive | inactive
6 | CC1=C(/C=C/C(C)=C\C=C\C(C)=C\C=C\C=C(C)\C=C\C=C(C)\C=C\C2=C(C)C[C@@H](O)CC2(C)C)C(C)(C)C[C@H](O)C1 |  | inactive |  | inactive | 1.26 µM (active) | inactive | inactive | inactive | inactive |  | inactive | inactive | 12 µM (active) | 10 µM (active) |  |  |  | 13.5 µM (active) |  | 11.2 µM (active)
7 | O=C1Oc2ccccc2C(=O)C1C(CC(O)c1ccc(-c2ccc(Br)cc2)cc1)c1ccccc1 (stereo not given) | 36.1 µM (active) | inactive | inactive | inactive | 12.6 µM (active) | inactive | inactive | inactive | inactive | inactive | inactive | inactive |  | inactive | inactive |  | inactive |  | inactive | inactive
8 | Nc1nc(Cl)nc2c1ncn2[C@@H]1O[C@H](CO)[C@H](O)C1F (stereo not given in full) | 0.907 µM (active) | inactive | inactive |  |  | inactive | inactive | inactive | inactive | inactive | inactive | inactive | inactive | inactive | inactive | inactive | inactive | inactive | inactive | inactive
9 | C[C@]12CCC(=O)C=C1[C@@H]1C[C@H]1[C@H]1[C@@H]3[C@@H]4C[C@H]4[C@@]4(CCC(=O)O4)[C@@]3(C)CC[C@@H]12 |  |  | inactive | inactive |  | inactive |  | inactive | inactive | inactive | inactive | inactive |  | inactive | inactive | inactive | inactive | inactive |  | inactive
10 | CC1=C(C/C=C(\C)CCCC(C)CCCC(C)CCCC(C)C)C(=O)c2ccccc2C1=O (stereo not given) |  | inactive | inactive |  | 8.91 µM (active) | inactive | inactive | inactive | inactive | inactive | inactive | inactive |  | 11.2 µM (active) | inactive | inactive |  | inactive | inactive | 
11 | O=C(NC(CO)C(O)c1ccc([N+](=O)[O-])cc1)C(Cl)Cl (stereo not given) | inactive |  |  | 3.01 µM (active) |  |  | inactive |  |  |  |  |  |  |  |  | inactive | inactive | inactive | inactive | 
12 | CC(C)CCCC(C)C1CC(=O)C2=C3CCC4CC(O)CCC4(C)C3CCC21C (stereo not given) |  | inactive | inactive | inactive |  | inactive | inactive | inactive | inactive | inactive | inactive | inactive | inactive |  | inactive | inactive | inactive | inactive | inactive | 
13 | C=C1CC2C3C=C(C)C4=CC(=O)CCC4(C)C3CCC2(C)[C@@]1(OC(C)=O)C(C)=O (stereo not given in full) |  |  |  |  | 12.6 µM (active) | inactive |  |  | inactive | inactive |  |  |  |  |  | inactive | inactive |  |  | inactive
14 | C[C@@H]1CC2[C@@H]3C[C@H](F)C4=CC(=O)C(Cl)=C[C@]4(C)[C@@]3(F)[C@H](O)C[C@]2(C)[C@@]1(O)C(=O)CO (stereo not given in full) | inactive | inactive | inactive | inactive | 8.91 µM (active) |  | inactive | inactive |  |  | inactive | inactive |  | inactive | inactive | inactive | inactive |  | inactive | 
15 | CC[C@H]1OC(=O)[C@H](C)C(=O)[C@H](C)[C@@H](OC2O[C@H](C)C[C@H](N(C)C)[C@@H]2O)[C@@](C)(OC)C[C@@H](C)C(=O)[C@@H](C)C2N(CCCCn3cnc(-c4cccnc4)c3)C(=O)O[C@@]21C (stereo not given in full) |  | inactive | inactive | inactive | 7.94 µM (active) | inactive | inactive | inactive | inactive | inactive | inactive | inactive | 12 µM (active) |  |  |  | inactive | 13.5 µM (active) |  | 
16 | CCC1OC(=O)C[C@@H](O)[C@H](C)[C@@H](OC2OC(C)CC(N(C)C)C2O)[C@@H](CC=O)C[C@@H](C)C(=O)/C=C/[C@]2(C)OC2C1C (stereo not given in full) |  |  |  |  | 4.47 µM (active) | 2 µM (active) |  |  |  | 3.55 µM (active) |  |  |  |  | 2.13 µM (active) | inactive | inactive |  |  | 5.01 µM (active)
17 | Oc1cc2cc(CCN3CCN(c4nsc5ccccc45)CC3)c(Cl)cc2[nH]1 | inactive | inactive | inactive |  | 6.31 µM (active) | inactive | inactive | inactive | inactive | inactive |  | inactive | 6.75 µM (active) |  | inactive | inactive |  |  |  | 
18 | CCC(C)C(N)C(=O)O (stereo not given) | inactive | inactive | inactive | inactive | inactive | inactive | inactive | inactive | inactive | inactive | inactive | inactive | inactive | inactive | inactive | inactive | inactive | inactive | inactive | inactive
19 | CCCCC(=O)OC1CCC2C3CCc4cc(O)ccc4C3CC[C@]12C (stereo not given in full) |  | inactive | inactive | inactive |  | inactive | inactive | inactive | inactive | inactive | inactive | inactive |  | inactive |  | inactive |  |  | inactive | inactive
20 | OCC(O)C(O)C(O)C(O)CO (stereo not given) | inactive | inactive | inactive | inactive | inactive | inactive | inactive | inactive | inactive | inactive | inactive | inactive | inactive | inactive | inactive | inactive | inactive | inactive | inactive | inactive
21 | CN(C)CC[C@@](O)(c1ccccc1)c1ccccc1Cl | inactive |  |  |  | 3.55 µM (active) | 11.2 µM (active) | 7.57 µM (active) |  | 11.2 µM (active) | 11.2 µM (active) | 13.5 µM (active) |  | 6.75 µM (active) |  | 5.36 µM (active) |  | 7.08 µM (active) | 6.75 µM (active) | 10.7 µM (active) | 1.41 µM (active)
22 | Cc1cncc(C(=O)O)[n+]1[O-] | inactive | inactive |  | inactive | inactive |  | inactive | inactive |  |  | inactive | inactive | inactive | inactive | inactive | inactive | inactive | inactive | inactive | inactive
23 | C=CCN1CC(C(=O)N(CCCN(C)C)C(=O)NCC)CC2c3cccc4[nH]cc(c34)CC21 (stereo not given) |  | inactive | inactive |  | 10 µM (active) | inactive | inactive | inactive | inactive |  | inactive | inactive | 15.1 µM (active) | inactive | inactive | inactive |  | 13.5 µM (active) | inactive | 8.91 µM (active)
24 | C[C@H](CN1c2ccccc2Sc2cccnc21)N(C)C | inactive | 9.53 µM (active) |  |  |  | 11.2 µM (active) |  |  | 10 µM (active) | 11.2 µM (active) |  |  | 4.78 µM (active) | inactive | 15.1 µM (active) |  |  | 4.78 µM (active) |  | 2 µM (active)
25 | C=C1CCC(O)C/C1=C/C=C1\CCC[C@]2(C)[C@@H]([C@H](C)/C=C/[C@H](C)C(C)C)CC[C@@H]12 (stereo not given in full) | 36.1 µM (active) | inactive | inactive | inactive | 10 µM (active) |  | inactive | inactive | inactive |  | inactive | inactive | inactive |  | inactive | 0.708 µM (active) |  | inactive | inactive | inactive
